Bioassay records: PubChem BioAssay, National Center for Advancing Translational Sciences (NCATS)
In the library only some 7.3% were active in any assay of this set; here they are far more common.
AmpC inh detg = qHTS Inhibitors of AmpC Beta-Lactamase (assay with detergent); P00811; AmpC hydrolysis of nitrocefin, absorbance 480 nm, 0.01% Triton; 370,000 tested, 0.041% active; Potency, µM (top dose mostly 114 µM), actives largely listed as inhibitors; note: nearly all actives have a fitted effect of over 25% in size
Target sequence (P00811 whole entry, looked up): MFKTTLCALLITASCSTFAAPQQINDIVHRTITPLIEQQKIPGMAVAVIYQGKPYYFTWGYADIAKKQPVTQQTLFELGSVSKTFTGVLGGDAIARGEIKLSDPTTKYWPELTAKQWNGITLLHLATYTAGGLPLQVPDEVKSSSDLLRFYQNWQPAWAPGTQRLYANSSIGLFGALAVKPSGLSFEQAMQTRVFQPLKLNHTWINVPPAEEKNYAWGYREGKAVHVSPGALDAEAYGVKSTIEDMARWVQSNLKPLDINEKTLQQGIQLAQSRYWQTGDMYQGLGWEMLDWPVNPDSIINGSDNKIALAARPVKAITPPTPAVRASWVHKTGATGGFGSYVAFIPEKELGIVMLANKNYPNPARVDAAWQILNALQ
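20 mM phosphate pH 7.0 + 0.01% (detergent screen) or 0.0001% Triton X-100; 5.3 nM AmpC reagent; cpd preinc 15 min RT; nitrocefin (800 uM stock) to start; A480 q20 s × 4 min; Activity was normalised to no-enzyme and no-compound control wells.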
AmpC no deterg = qHTS Inhibitors of AmpC Beta-Lactamase (assay without detergent). AID 485341, 2010. AmpC nitrocefin hydrolysis, absorbance 480 nm, 0.0001% Triton. 330,000 tested, 0.52% active. Potency, µM (series often up to 57.1 µM), usual class: inhibitors. P00811; note: nearly all actives have a fitted effect of over 20% in size
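20 mM phosphate pH 7.0 + 0.01% (detergent screen) or 0.0001% Triton X-100; 5.3 nM AmpC reagent; cpd preinc 15 min RT; nitrocefin (800 uM stock) to start; A480 q20 s × 4 min; Activity was normalised to no-enzyme and no-compound control wells.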
HCMV inh = qHTS Assay for inhibitors of the human cytomegalovirus (HCMV); HFF cells, HCMV-luciferase reporter, 72 h; stronger effect = lower value; activity change, negative = inhibition, % at 57.5 µM; 410,000 tested, 4.5% active; AID 1259415, 2018; in the data active = activity change below about -60%; inconclusive = no clear call, values can overlap the other calls; inactive = above about -39%
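Compounds were evaluated in HFFs infected with an HCMV luciferase reporter virus (MOI 1 PFU/cell). Luciferase in lysates collected 72 h post infection served as the replication measure.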
HCV inhibitor = qHTS Assay for Inhibitors of Hepatitis C Virus (HCV). Huh7.5.1 HCVcc-Cre infection, luciferase reporter, 44 h. Potency, µM (doses to about 41.8 µM), actives largely listed as inhibitors. 340,000 tested, 3.4% active
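After 44 h co-culture of compound, cells and HCVcc-Cre (~0.5 moi), substrate is added for 15 min at room temperature and luciferase measured over 15 sec. Cells were seeded at 1,000/well and pre-cultured 4 h.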
FMDV antiviral = High Throughput Screening for Foot and Mouth Disease Virus Antivirals. FMDV antiviral cell-based qHTS. Potency, µM (highest dose often 57.9 µM), actives largely listed as inhibitors. 410,000 tested, 1.2% active. AID 1159524, 2015; calls by dose curve; tested in HEK293T cells; note: read-out not given here; nearly all actives have a fitted effect of over 45% in size
A number is an active result; - = inactive; ? = inconclusive; . = no result given; [ ] = another dose, or the depositor's remark. Unless noted, calls come from the whole dose curve; as a rule, active = well fitted curve in the direction sought with a large enough effect; inconclusive = small, poorly fitted or top-dose-only effect, or another doubt; inactive = no such curve, though single readings can be large; an effect the other way counts as inactive or inconclusive.

SMILES | AmpC inh detg | AmpC no deterg | HCMV inh | HCV inhibitor | FMDV antiviral
Oc1ccc2ccccc2c1N=Nc1ccccn1 | - | - | -97.7 | 8.91µM | ?
OC(C#Cc1ccccn1)c1cccs1 (centres undefined) | - | - | -62 | ? | -
Cc1ccccc1NC(=O)c1c(NC(=O)C(F)(F)F)sc2c1CCCCC2 | - | . | -102.1 | . | ?
COc1cc2c(c(OC)c1OC)-c1ccc(NCc3ccccc3)c(=O)cc1C(NC(C)=O)CC2 (centres undefined) | . | . | -80 | . | -
CN1CCc2c(sc(NC(=O)C3COc4ccccc4O3)c2C(N)=O)C1 (centres undefined) | - | - | -63 | . | -
CC1CC(C)CN(CCCNC(=O)c2cc3c(s2)-c2ccccc2OC3)C1 (centres undefined) | - | - | ? | 8.9µM | -
Cc1ccc(Cn2nc(C)c(C(=O)NCC(c3ccc(F)cc3)N3CCOCC3)c2Cl)cc1 (centres undefined) | - | - | - | ? | ?
COc1ccc(S(=O)(=O)N2CCCCCC2)cc1NC(=O)CN(C)Cc1ccc2c(c1)OCO2 | - | - | ? | 11µM | -
Cc1cc(NC(=O)Nc2cccc(Cl)c2)n(-c2ccccn2)n1 | - | - | - | 11.2µM | -
Cc1ccc(OCCCC(=O)Nc2ccc(Cl)c(S(=O)(=O)N3CCOCC3)c2)cc1 | - | - | - | 7.1µM | ?
COc1ccc(-n2c(C)cc(C3=NNC(=NC4CC4)SC3)c2C)cc1 | - | - | -71 | ? | -
Cc1cccc(NC(=O)c2ccc(-n3c(C)nnc3C)cc2)c1 | - | . | - | . | -
CC(=O)c1ccc(S(=O)(=O)N2CCCC(N(C)CCc3ccccn3)C2)cc1 (centres undefined) | - | - | - | - | -
CCCCC(=O)OCc1cc(=O)n2nc(C3CC3)sc2n1 | - | . | - | . | -
C=CC(C1=CC(=O)C(OC)=C(OC)C1=O)c1ccccc1 (centres undefined) | . | . | . | . | 25µM
CN=C(NC1CCCCC1)c1ccc(Cl)cc1 | - | - | -60 | - | -
Cc1noc2ncnc(N3CCN(c4cccc(Cl)c4)CC3)c12 | - | - | -72 | 10µM | 25µM
COC(=O)c1ccc(NC(=O)CSCc2ccccc2)cc1 | - | - | . | - | -
CCCCN1/C(=C/c2ccc3ccccc3[n+]2CC)Sc2ccccc21 | ? | - | . | 8.9µM | 20µM
Cc1ccc(NCC(=O)Nc2ccc(F)c(Cl)c2)cc1S(=O)(=O)N1CCOCC1 | . | . | -60.6 | . | ?
CC(=O)N1CCSc2ccc(S(=O)(=O)Nc3ccccc3C)cc21 | - | - | - | 11µM | -
O=C(C1CCN(c2ncnc3c2nc2n3CCCCC2)CC1)N1CCN(c2cccc(Cl)c2)CC1 | - | - | -91 | ? | 22µM
CC(/C=C/c1ccccc1)=N\NC(=O)c1cc(C)[nH]n1 | - | - | ? | 14µM | -
O=C(C#Cc1ccccc1)Nc1ccccc1F | - | - | -96 | ? | -
Cc1cc(=O)[nH]c(Nc2ccccc2C)n1 | - | - | - | - | -
SMILES | AmpC inh detg | AmpC no deterg | HCMV inh | HCV inhibitor | FMDV antiviral
O=C(Cn1ccn(-c2ccc(F)c(F)c2)c(=O)c1=O)NCc1ccccc1 | - | . | - | . | -
O=c1c2cc(Br)ccc2[nH]c(=S)n1Cc1cccnc1 | - | - | - | - | -
CSc1nccc(Oc2cccc(C#N)c2)n1 | - | - | -61 | - | -
Cc1cccc(NC(=O)c2c(Br)sc3c2CCCC3)c1 | - | . | - | . | -
Cc1ccccc1Cn1cnc2c(NS(C)(=O)=O)c(C)c(C)cc21 | - | - | - | ? | ?
O=c1oc2ccccc2c(O)c1Cc1c(O)c2ccccc2oc1=O | . | . | . | . | -
O=C(N/N=C/c1ccccc1)c1ccco1 | - | - | - | - | -
CN(c1ccccc1)S(=O)(=O)c1cccc(NC(=O)CN2C(=O)NC3(CCCCC3)C2=O)c1 | - | - | - | 3.16µM | -
COC(=O)CNC(c1ccccc1)c1cc(Br)ccc1NC(C)=O (centres undefined) | - | - | - | - | -
CCCc1nc2ccc(Br)cc2c(=O)n1-c1ccc([N+](=O)[O-])c(C(F)(F)F)c1 | - | - | -87 | ? | ?
COC(=O)[C@H]1[C@H](CO)[C@H]2Cn3c(ccc(Br)c3=O)[C@H]2N1Cc1ccc2c(c1)OCO2 | . | . | - | . | .
C=CCN(Cc1ccc(Br)s1)C(=O)c1ccc(OCc2c(C)noc2C)cc1 | . | . | - | . | -
O=c1oc2ccccc2c2oc3cc(O)c(O)cc3c12 | - | 14µM | - | - | -
CCN(CC)C(=O)CSc1nnc2nnc3cc(C)ccc3n12 | - | - | -67 | - | -
OCC1(CCOc2ccccc2)CCN(Cc2ccc(OC(F)F)cc2)CC1 | - | - | - | 13µM | -
O=C(Nc1cccc(S(=O)(=O)N2CCCCC2)c1)c1ccc(OCC2CCCO2)cc1 (centres undefined) | - | - | -66 | ? | ?
CCOc1ccc(OCC)c(NC(=O)CSc2nnnn2CC)c1 | - | - | - | ? | -
O=C(c1ccc2ccccc2c1)N1CCN(Cc2ccccc2)CC1 | - | - | ? | - | -
CC1CN(C(=O)c2ccccc2OCc2ccc(Cl)cc2Cl)CC(C)O1 (centres undefined) | - | - | ? | 14µM | -
CCCN1C(C(=O)c2ccccc2)=C(OC(=O)c2ccc(C)cc2)c2ccccc2S1(=O)=O | - | . | -85 | . | -
CCOC(=O)C1=CNS(=O)(=O)NC1c1ccc(C)cc1 (centres undefined) | . | - | - | -[8.37 µM] | -
O=C(CN1CCCC1)Nc1ccccc1C(=O)c1ccccc1 | - | - | - | - | -
COc1ccc(O)c(/C=N/Nc2nc(Nc3ccccc3)nc(-n3nc(C)cc3C)n2)c1 | - | - | -77.5 | ? | -
CC(OC(=O)c1ccccc1NS(=O)(=O)c1cccc(N)c1)C(=O)N(C)Cc1ccccc1 (centres undefined) | - | - | -72 | ? | -
Cc1cc2nc(N3CCC(NC(C)c4nc(-c5ccccn5)no4)CC3)nc(C)c2cc1C (centres undefined) | . | . | . | . | -
SMILES | AmpC inh detg | AmpC no deterg | HCMV inh | HCV inhibitor | FMDV antiviral
CCCNC(=O)C1(C)CCN(C(=O)COc2ccc(Cl)cc2Cl)C1 (centres undefined) | . | . | - | . | -
Cc1ccc(C2=NN(C(=O)c3ccccc3F)C(c3ccccc3F)C2)cc1 (centres undefined) | - | - | - | - | -
CCC(C)NC(=O)c1ccccc1NC(=O)C1COc2ccccc2O1 (centres undefined) | - | - | ? | 22.4µM | ?
COc1cc(/C=N/Nc2nc(Nc3ccccc3)nc(-n3nc(C)cc3C)n2)cc(OC)c1OC | - | - | - | 2.82µM | -
O=C(CCC(=O)N(CC(=O)NC1CCCC1)Cc1ccccc1)Nc1nccs1 | ? | - | - | - | -
CCCNC(=O)C1(C)CCCN(C(=O)c2sccc2C)C1 (centres undefined) | . | . | ? | . | -
O=C(O)[C@@H]1C[C@H](CP(=O)(O)O)CCN1 | . | . | . | . | -
COc1ccc(CSCC(=O)N/N=C/c2ccccc2O)cc1 | - | - | - | 8.9µM | -
